RORgamma inh: ROR gamma (mouse) transcription inhibition; P51450; 310,000 compounds, 5.4% hits; Potency, µM (series often up to 53.6 µM), for the others: top-dose activity change, negative = inhibition, most hits filed as inhibitors; Drosophila S2 Gal4-RORgamma UAS-luciferase reporter, 20 h; note: % is set by controls: 0 for no effect and ±100 for the full control effect; nearly all actives have a fitted effect of over 60% in size
Target sequence (P51450 whole entry, looked up, the tested form may be a part): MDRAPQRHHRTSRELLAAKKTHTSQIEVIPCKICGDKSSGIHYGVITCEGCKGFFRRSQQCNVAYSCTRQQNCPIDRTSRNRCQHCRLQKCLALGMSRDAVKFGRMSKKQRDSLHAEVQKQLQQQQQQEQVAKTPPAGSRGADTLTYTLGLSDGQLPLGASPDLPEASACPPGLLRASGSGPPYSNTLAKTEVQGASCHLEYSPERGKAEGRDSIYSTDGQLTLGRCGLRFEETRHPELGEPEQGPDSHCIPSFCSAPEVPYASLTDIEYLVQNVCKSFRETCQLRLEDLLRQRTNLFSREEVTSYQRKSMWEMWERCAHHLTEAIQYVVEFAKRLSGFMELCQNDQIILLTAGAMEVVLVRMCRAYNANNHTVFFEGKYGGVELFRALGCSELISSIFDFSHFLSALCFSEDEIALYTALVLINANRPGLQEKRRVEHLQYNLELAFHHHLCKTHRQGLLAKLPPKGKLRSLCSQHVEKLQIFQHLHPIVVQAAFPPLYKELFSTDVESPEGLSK
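Drosophila S2 cells stably expressing Gal4-DBD/mouse RORγ fusion under metallothionein promoter plus UAS-luciferase; compound 1 h, then 700 uM CuSO4 induction for 20 h at ambient temperature; inhibition read as reduced luminescence.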
TGFb SMAD3 inh: inhibitors of TGF-b signaling; HepG2 CAGA-GFP TGF-b/SMAD3 reporter, GFP fluorescence, 18 h; TGF-beta stimulated, 500 pg/mL final; Potency, µM (titrated, usually from 46.1 µM), inactives show at the highest dose activity, negative = inhibition, most hits filed as inhibitors; 410,000 compounds, 1.2% hits; AID 588855; note: % is set by controls: 0 for no effect and ±100 for the full control effect; nearly all actives have a fitted effect of over 65% in size
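First, reporter cells (HEPG2 CAGA-GFP) rested 2 h at 37 degrees C. Next, compounds were pinned in and TGF-beta added to 500 pg/mL final. After 18 h, GFP was imaged per cell and summed per well.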
ATXN2 expr inh: reduces ATXN2 reporter expression in HEK-293 cells. HEK-293 ATXN2-luciferase reporter, luminescence, 24 h. Potency, µM (top dose mostly 57 µM), for the others: top-dose activity change, negative = inhibition, actives largely listed as inhibitors. 360,000 compounds, 0.72% hits. AID 1745845; note: % is set by controls: 0 for no effect and ±100 for the full control effect; nearly all actives have a fitted effect of over 55% in size
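qHTS (up to 57 uM final) was run with 24 h compound exposure of reporter cells at 37 °C. Each well was multiplexed: SteadyGlo luminescence measured ATXN2-luciferase expression after a fluorogenic Gly-Phe-AFC viability readout (25 uM final).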
S2 tox: reduces viability in counter-screen for ATXN expression inhibitors. S2 cells (HEK-293 line with an ATXN2-luciferase reporter) viability, CellTiter-Fluor protease fluorescence, 24 h. Potency, µM (titrated, usually from 56.7 µM), usual class: cytotoxic. 400,000 compounds, 0.49% hits; note: nearly all actives have a fitted effect of over 40% in size
HepG2 viability: kills HepG2 cells in TGF-b inhibitor counter-screen; HepG2 CAGA-GFP viability, ATP luminescence, 18 h; Potency, µM (doses to about 46.1 µM), for the others: at the highest dose activity change, negative = cytotoxicity, hits mostly cytotoxic; 410,000 compounds, 0.76% hits; AID 588856
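CellTiter-Glo luminescence gave cytotoxicity after 18 hours at 37 degrees C. The cells were HepG2 CAGA-GFP in 1% FBS DMEM, stimulated with 500 pg/mL TGF-beta after compound addition. %Activity was normalised to no-cell wells (complete cell-killing) and DMSO (no toxicity), and curves were fitted and classified.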
Gal4-VP16 FLuc: Gal4-VP16 reporter inhibition counter-screen. 310,000 compounds, 3.5% hits. Drosophila S2 Gal4-VP16 UAS-luciferase, luminescence, 20 h. Potency, µM (highest dose often 53.6 µM), for the others: at the top dose activity, negative = inhibition, hits mostly inhibitors;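 note: Gal4-VP16 expression switched on by copper sulfate through the metallothionein promoter; % is set by controls: 0 for no effect and ±100 for the full control effect; nearly all actives have a fitted effect of over 50% in size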
* = called active by the depositor; i = inactive; ? = inconclusive; . = not tested or not shown; [ ] = another dose, or the depositor's remark. Sampled rows, rich in hits. Any-hit rate of the full collection: about 6.1%. Calls come from the whole dose curve; as a rule, active = well fitted curve in the direction sought with a large enough effect; inconclusive = small, poorly fitted or top-dose-only effect, or another doubt; inactive = no such curve, though single readings can be large; an effect the other way counts as inactive or inconclusive. Potency is the fitted concentration of half-maximal effect.

SMILES	RORgamma inh	TGFb SMAD3 inh	ATXN2 expr inh	S2 tox	HepG2 viability	Gal4-VP16 FLuc
O=C([C@@H]1C[C@@H](Sc2nc3ccccc3[nH]2)CN1Cc1c(F)cccc1F)N1CCOCC1	.	.	.	i	.	.
O=C1CCCN1CCC1CCN(C2CC(=O)N(Cc3ccc(N4CCCC4=O)cc3)C2=O)CC1 (stereo not given)	7.1µM*	?	5%	i	11%	?
O=C(C[C@H]1C/C=C\C[C@@H](Cc2ccc(F)cc2)C(=O)O[C@H](c2ccccc2)CNC1=O)N[C@@H](CO)Cc1ccccc1	.	-5%	11%	i	0%	.
COc1ccc(NC(=O)CC2C(=O)N(c3ccc(OC)cc3)C(=S)N2NC(=O)c2cccc(F)c2)cc1 (stereo not given)	13µM*	25%	10%	i	12%	?
CC(c1ccccn1)N(Cc1ccco1)C(=S)Nc1cccc(F)c1 (stereo not given)	13µM*	-1%	0%	i	-7%	?
O=C([C@@H]1CC=C[C@@H]2CCN(C3CCCCC3)C(=O)[C@@H]21)N1CCOCC1	.	-4%	.	.	8%	.
CC1CC1C(=O)Nc1nc(-c2cccs2)c(-c2cccs2)s1 (stereo not given)	10µM*	0%	5%	i	2%	12%
Cn1c(=O)c2c(nc(N/N=C/c3ccncc3)n2Cc2ccccc2)n(C)c1=O	2%	3%	6%	i	-1%	-16%
COc1ccc(S(=O)(=O)Nc2ccc(O)c3ccccc23)cc1	0%	?	?	20µM*	-100%	-6%
COCCNC(=S)N=Nc1c(O)[nH]c2ccc([N+](=O)[O-])cc12	0.56µM*	7%	1%	?	17%	-18%
CCNc1nc(NC(C)C)nc(NC(C)(C)C)n1	3%	-21%	-21%	?	-8%	-11%
COc1ccc(C[C@H]2CN3C(=NC[C@@H]3Cc3ccc(O)cc3)N2CCNC(=O)c2ccc(C)c(Br)c2)cc1	-1%	?	25µM*	.	16µM*	-5%
COc1ccc(NC(=S)NCc2cccs2)cc1OC	13µM*	16%	.	i	2%	-11%
COc1ccc(-n2c(=O)c3sc4ccccc4c3n(CC(=O)Nc3ccccc3F)c2=O)cc1	.	-12%	0%	i	-3%	.
Cc1cc(NC(=O)C(C)SCC(=O)N(C)CC(=O)Nc2ccc(Br)cc2C)no1 (stereo not given)	13µM*	0%	-8%	i	2%	13µM*
Cc1cnc2c3c(cc(Cl)c2c1)-c1ccccc1S(=O)(=O)N3	.	4µM*	.	.	-85%	.
O=[N+]([O-])c1ccc(Sc2n[nH]c(-c3ccc(Cl)cc3Cl)n2)nc1	0.89µM*	0%	3%	i	-23%	7.1µM*
CCc1ccc2c(Cl)c(C(=O)N/N=C/c3c[nH]c4ccccc34)sc2c1	8.9µM*	?	3%	i	-3%	-7%
COCCn1c(SCC(=O)Nc2ncc(C)s2)nc2sc3c(c2c1=O)CCC3	-69%	.	.	.	.	10µM*
CCc1ccc(C2=CC(c3cccc(C)c3)n3c(nc4ccccc43)N2)cc1 (stereo not given)	.	?	22%	i	-24%	.
CC(=O)c1cccc(NS(=O)(=O)c2cc(-c3onc(C)c3C)ccc2C)c1	.	-7%	0%	i	-26%	.
CCCC(=O)NC(c1ccc(C)cc1)c1ccc2cccnc2c1O (stereo not given)	1.6µM*	?	?	i	-18%	2.2µM*
COc1ccc(CN2CCC3(CCC(CNC(=O)C4CCCO4)O3)CC2)c(C)c1C (stereo not given)	.	.	.	i	.	.
COC(=O)c1ccc(/C=N/NC(=S)NC(C)C)cc1	2µM*	0%	4%	i	-1%	7.1µM*
O=C(Nc1nccs1)[C@@H]1CC=C[C@@H]2CCN(C3CCCCC3)C(=O)[C@@H]21	.	?	.	.	1%	.
SMILES	RORgamma inh	TGFb SMAD3 inh	ATXN2 expr inh	S2 tox	HepG2 viability	Gal4-VP16 FLuc
O=c1c(O)c(-c2cccs2)oc2ccccc12	22µM*	1%	-14%	.	-29%	0%[0.365 µM]
O=C1C2CCCCC2C(=O)N1c1ccc(NC2CCCCC2)c([N+](=O)[O-])c1 (stereo not given)	30%	-10%	6%	i	-7%	-13%
CCCCNC(=O)C(CC)Sc1nnc(-c2cccc(F)c2)c(-c2cccc(F)c2)n1 (stereo not given)	.	18%	.	.	4%	.
S=C(NCc1cccs1)Nc1ccccc1	10µM*	-9%	-5%	i	-31%	?
Cc1cccc(-c2[nH]c(C(C)(C)C)nc2-c2ccc3c(c2)OCO3)n1	1.8µM*	.	15µM*	.	.	7.1µM*
O=C(O)c1ccc(N2C(=O)CC(SC(=Nc3ccccc3)Nc3ccccc3)C2=O)cc1 (stereo not given)	5%	6%	1%	i	-2%	0%
Cc1onc(-c2ccccc2)c1C(=O)NNC(=O)c1ccccc1	.	14%	.	i	-6%	.
O=C(COc1ccccc1)NNC(=S)NC(=O)c1ccccc1	6.3µM*	-8%	?	i	-10%	11µM*
Cc1cccc(-n2c(CCc3ccccc3)nnc2SCC(=O)c2ccccc2)c1	?	?	?	?	-6%	11µM*
COc1cc(NS(=O)(=O)c2cc3c(cc2C)n(C)c(=O)c(=O)n3C)cc(OC)c1	.	-15%	4%	i	-23%	.
CC(C)(C)Cn1c(N)nc2ccc(-c3[nH]c(C(C)(C)C)nc3-c3ccc(F)cc3)nc21	.	.	27µM*	.	.	.
CCN=c1scc(-c2ccco2)n1/N=C/c1ccc(O)cc1	0.1µM*	-6%	58%	i	18%	0.5µM*
CC1(C(=O)N/N=C/c2ccc([N+](=O)[O-])o2)CC1(Br)Br (stereo not given)	-9%	11µM*	?	?	11µM*	?
CCOc1ccc(/C=C2\SC(=S)N(CCC(=O)O)C2=O)cc1	1.1µM*	-2%	?	i	-4%	-3%
Nc1c(-c2nc(-c3ccccc3Cl)no2)nnn1-c1ccccc1F	.	0%	74%	i	1%	.

High-throughput results as filed in PubChem.
